An excerpt weighted towards active compounds, which were near 5.2% of everything screened.
TrxR1 inh – rat TrxR1 inhibition; 390,000 tested, 1% active; Potency, µM (highest dose often 114 µM), without a hit: at the highest dose activity change, negative = inhibition, usual class: inhibitors; O89049; recombinant rTrxR1, NADPH fluorescence consumption, selenite substrate; note: nearly all actives have a fitted effect of over 65% in size
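Rat TrxR1 (90 nM in the dispensed reagent) was pre-reduced with 400 uM NADPH for 5 min at room temperature, then incubated with compound for 15 min. After 400 uM selenite was added, NADPH fluorescence (Ex 340/Em 450 nm) was followed for 8 min.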
TrxR1 substrate – is turned over as a substrate by rat TrxR1; 390,000 tested, 0.01% active; purified TrxR1 substrate turnover, NADPH consumption readout; AID 588456; Potency, µM (series often up to 114 µM), for the others: at the top dose activity change, negative = substrate turnover; O89049; note: nearly all actives have a fitted effect of over 50% in size
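Rat TrxR1, dispensed at 90 nM, was prereduced with 400 uM NADPH (final) for 5 min at ~22 deg C, then incubated with compound 15 min before 400 uM selenite. A first-read NADPH fluorescence drop versus no-compound background flagged substrates.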
PLK1 PBD block – inhibitors of human PLK1 polo-box domain binding. P53350. Plk1 PBD binding of FITC phosphopeptide, fluorescence polarization. Potency, µM, for inactives: max response, negative = inhibition, hits mostly inhibitors. 360,000 tested, 2.8% active. AID 720504; note: series mostly up to about 57 µM; nearly all actives have a fitted effect of over 65% in size
Sfp PPTase inh – inhibitors of Bacillus subtilis Sfp phosphopantetheinyl transferase; Q9F4F7; Biochemical Sfp PPTase activity, qHTS; Potency, µM, for the others: largest response in the series, negative = inhibition, most hits filed as inhibitors; 310,000 tested, 3.5% active; AID 1490;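 note: the enzyme is Sfp with the accession as filed and its product quenches rhodamine fluorescence; 0% = enzyme reaction without inhibitor and -100% = no enzyme wells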
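Reaction rates are the 30-min fluorescence difference (ex 525, em 598 nm) in wells containing 15 nM Sfp, 5 uM rhodamine-CoA and 12.5 uM BHQ-2-YbbR at pH 7.6 with 10 mM MgCl2.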
IDH1 R132H inh – blocks human mutant IDH1 R132H enzyme; IDH1-R132H enzyme, NADPH consumption, diaphorase/resazurin fluorescence; Potency, µM (top dose mostly 76.6 µM), without a hit: at the highest dose activity change, negative = inhibition, most hits filed as inhibitors; 390,000 tested, 0.093% active; note: nearly all actives have a fitted effect of over 65% in size
Target sequence (O75874 whole entry R132H, stated change not applied): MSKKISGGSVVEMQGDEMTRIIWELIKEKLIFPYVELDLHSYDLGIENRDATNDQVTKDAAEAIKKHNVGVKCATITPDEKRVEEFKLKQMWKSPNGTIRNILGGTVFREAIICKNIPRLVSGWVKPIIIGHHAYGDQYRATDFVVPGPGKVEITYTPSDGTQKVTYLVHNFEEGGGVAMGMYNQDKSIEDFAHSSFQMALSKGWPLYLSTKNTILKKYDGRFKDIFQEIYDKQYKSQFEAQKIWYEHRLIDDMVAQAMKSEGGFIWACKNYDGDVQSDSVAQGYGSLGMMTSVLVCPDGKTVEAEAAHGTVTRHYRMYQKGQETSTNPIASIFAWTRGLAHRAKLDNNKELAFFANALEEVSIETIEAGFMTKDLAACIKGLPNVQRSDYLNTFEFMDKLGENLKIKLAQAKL
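IDH1-R132H (0.5 ug/mL) preincubated 30 min with compound, then NADPH (0.016 mM) and alpha-KG (2 mM) added; 80 min at RT, pH 7.5. Remaining NADPH coupled via diaphorase/resazurin to fluorescence (540/590 nm); concentration-response curves normalized to no-enzyme control.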
VDR inh – inhibitors of human vitamin D receptor | AID 504847 | VDR-SRC2-3 peptide fluorescence polarization, 2 h | 400,000 tested, 0.93% active | P11473 | Potency, µM, for inactives: max response, negative = inhibition, actives largely listed as inhibitors
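Signal is fluorescence polarization, reporting how far test compounds block the interaction of VDR with the SRC2-3 coregulator peptide after a 2 h room-temperature incubation.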
The depositor's hits bear a star; ? = inconclusive; . = not tested or not shown; ! = not active in a repeat; [ ] = another dose, or the depositor's remark. Calls come from the whole dose curve; as a rule, active = well fitted curve in the direction sought with a large enough effect; inconclusive = small, poorly fitted or top-dose-only effect, or another doubt; inactive = no such curve, though single readings can be large; an effect the other way counts as inactive or inconclusive. Unless noted, % is set by controls: 0 for no effect and ±100 for the full control effect; potency is the fitted concentration of half-maximal effect.

SMILES	TrxR1 inh	TrxR1 substrate	PLK1 PBD block	Sfp PPTase inh	IDH1 R132H inh	VDR inh
CC1=C(c2ccc(C(C)C)cc2)S(=O)(=O)N=C1N1CCN(C(=O)c2ccco2)CC1	6.6%	4.7%	26.7µM*	5.2%	-28.7%	?
COc1ccc(NC(=O)CSc2nnc(-c3cccnc3)o2)c(OC)c1	22.7%	-3.2%	21.2µM*	.	9.0%	?
O=C(NN1C(=O)C2C3C=CC(C4CC34)C2C1=O)c1cccc(Cl)c1 (stereo not drawn)	-17.9%	-9.6%	4.6%	-19.7%	2.7%	-5.2%
CCCCC1=CC2=C(c3ccco3)C(=O)C(C)(OC(=O)c3ccc(OC)cc3)C(=O)C2=CN1CCc1ccccn1 (stereo not drawn)	?	-3.0%	-19.9%	56.2µM*!	11.2%	?
COc1cc2c(cc1OC)/C(=C/C(C)=O)OC2	.	.	-6.1%	.	.	.
O=C(CSc1nc(-c2ccc(Cl)cc2)nc2c1Cc1ccccc1O2)N1CCCCC1	-3.0%	-3.6%	.	.	-12.7%	-11.8%
CCc1nnc(NC(=O)C2CC(=O)N(C3CCCC3)C2)s1 (stereo not drawn)	11.9%	2.2%	-15.5%	-4.4%	-0.8%	6.3%
COc1ccc(C)c2sc(NC(=O)c3ccc(S(=O)(=O)N4CCCCC4)cc3)nc12	19.8%[57.1 µM]	-0.4%[57.1 µM]	.	.	-7.1%	1.0%
COC(=O)CCC(C)N1CCC(Oc2ccc(C(=O)NCc3ccccn3)cc2)CC1 (stereo not drawn)	12.2%	5.0%	-4.6%	24.3%	-14.4%	-2.6%
COCCn1c(=O)c(-c2ccc(Cl)cc2)nc2cnc(Oc3ccc(OC)cc3)nc21	.	.	.	7.8%	.	5.1%
CNc1nc(Cl)c(SC)c(NCc2cccc(OC)c2)n1	23.3%	-3.8%	10.6µM*	4.6%	0.0%	?
CCCc1nnc(NC(=O)CCCN2C(=O)c3ccccc3C2=O)s1	9.8%[57.1 µM]	4.6%[57.1 µM]	26.7µM*	12.4%	3.6%	-2.5%
O=C(CSc1nnnn1C1CCCCC1)Nc1ccccc1F	1.2%	-5.1%	-2.0%	22.4%	-2.7%	-8.4%
Nc1ccc2c3c(cccc13)C(=O)N(c1ccccc1)C2=O	6.8%[57.1 µM]	7.8%[57.1 µM]	1.34µM*	-9.5%	5.1%	-10.8%
O=C(Nc1sc2c(c1C(=O)O)CCC2)C(=O)N1CCOCC1	9.3%	-9.6%	-23.5%	79.4µM*	2.4%	-1.0%
CC(C)CC(CSc1ccc(Br)cc1)N1CCN(CCc2ccccc2)CCC1=O (stereo not drawn)	-3.0%	-2.3%	.	-4.1%	.	-23.8%
Cc1ccc(-c2c(C(=O)Nc3ccccc3C)c(C)[nH]c(=S)c2C#N)o1	-54.4%	-6.5%	?	2.82µM*	-1.1%	5.1%
O=C(NC(=S)Nc1ccc(-c2ccc(CO)o2)cc1)c1cccs1	?	-2.1%	?	8.91µM*	3.2%	0.3%
N#C/C(=C\c1ccc(OCc2ccc(F)cc2)cc1)C(=O)Nc1cccc(C(=O)O)c1	14.4%	1.2%	?	11.3%	-1.2%	?
CCOC(=O)c1c(NC(=O)CSc2nnc(-c3cccnc3)o2)sc(C(C)=O)c1C	-6.9%	-12.2%	11.9µM*	2.1%	4.6%	?
CNC(=O)c1ccc(-c2sc3nc(N4CCOCC4)c4c(c3c2N)CCCC4)o1	-26.9%	54.1%	-3.5%	-27.9%	1.5%	-1.4%
CCOC(=O)c1ccc(-n2c(CC)nc3ccccc3c2=O)cc1	.	.	.	8.0%	.	.
Cc1c(CC(=O)NCCCO)c(=O)oc2cc3c(cc12)CCC(C)(C)O3	56.2µM*	383.9%	0.2%	15.7%	-8.5%	-8.9%
CC(C)CC(=O)NC(=S)Nc1ccc(S(=O)(=O)N2CCCC2)cc1	26.5%[57.1 µM]	5.6%[57.1 µM]	23.8µM*	10.8%	0.1%	-19.1%
CCOC(=O)c1cc(C(=O)OCC)c(=O)[nH]c1C	-7.7%	-2.5%	-8.7%	?	0.7%	12.8%
SMILES	TrxR1 inh	TrxR1 substrate	PLK1 PBD block	Sfp PPTase inh	IDH1 R132H inh	VDR inh
COc1cc(NC(=S)Nc2cccnc2)cc(OC)c1	-14.5%	9.4%[57.1 µM]	23.8µM*	?	0.6%	-10.5%
O=C(N[C@@H](Cc1ccccc1)C(=O)N[C@@H](Cc1ccccc1)C(=O)O)OCc1ccccc1	8.3%[57.1 µM]	8.6%[57.1 µM]	-4.2%	.	-6.3%	18.6%
O=c1[nH]c2c(s1)C(c1ccco1)C1C3CCC(C3)C1S2 (stereo not drawn)	44.7µM*	-9.7%	?	44.7µM*	-2.7%	-13.3%
COc1cccc(=O)c2c(C)n(-c3ccc(C(=O)O)cc3)c(C)c12	0.9%[57.1 µM]	-3.0%[57.1 µM]	-29.2%	4.47µM*	4.6%	5.7%
CC(C)Cc1nnc(NC(=O)CN2C(=O)c3ccccc3C2=O)s1	10.9%	6.1%[57.1 µM]	?	22.4µM*	13.1%	11.2%
O=Cc1ccc(-c2ccc(F)cc2)o1	-1.4%	-4.2%	-6.0%	8.8%	-0.9%	6.2%
CC(C)C[C@H](NC(=O)[C@H](CO)NC(=O)CNC(=O)[C@H](CCCCN)NC(=O)[C@H](CCCN=C(N)N)NC(=O)[C@H](C)NC(=O)[C@H](Cc1ccccc1)NC(=O)[C@@H](N)CCCN=C(N)N)C(=O)N[C@@H](CCCN=C(N)N)C(=O)N[C@@H](CCC(N)=O)C(=O)N[C@@H](CCCCN)C(=O)N[C@@H](CC(N)=O)C(=O)N[C@H](C(=O)O)C(C)C	.	.	.	11.0%	.	4.9%
O=C(NCc1ccc(/C=c2\sc3n(c2=O)CCN=3)o1)C(=O)Nc1ccccc1	.	.	.	22.4µM*	.	.
COc1ccc(N2CCN(C(=O)Cn3nc(Cc4cccnc4)c4ccccc4c3=O)CC2)cc1	1.3%	-3.8%	.	.	3.9%	-11.6%
CC(=O)Nc1ccc2oc(-c3ccccc3)nc2c1	36.9%	137.4%	-9.0%	-11.8%	-4.0%	-11.3%
O=C(NCc1ccco1)c1csc(Nc2ccccc2Cl)n1	?	-1.5%	-12.8%	28.2µM*	18.9%	-13.8%
O=C(C[C@@H]1C/C=C/CC[C@H](Cc2ccc(F)cc2)C(=O)OC[C@@H](Cc2ccccc2)NC1=O)N[C@H](CO)Cc1ccccc1	12.9%	0.9%	-1.7%	.	-4.3%[38.3 µM]	17.1%
CC(=O)Oc1ccc(C(=O)[C@H]2[C@H]3C(=O)N(c4cccc5ccccc45)C(=O)[C@H]3[C@@H]3C=CC=NN32)cc1	?	-0.6%	42.3µM*	?	-5.8%	-12.6%
Cc1ccc(C(=O)c2ccc([N+](=O)[O-])cc2)cc1C	7.4%	3.9%	-6.4%	-9.7%	2.8%	15.7%
CCn1ncc(NC(=S)Nc2ccc(OC)c(OC)c2)c1C(N)=O	24.0%[57.1 µM]	-6.2%[57.1 µM]	-25.0%	31.6µM*	13.2%	-0.4%
CCOC(=O)Cn1c2c(c(=N)c3c1CCC3)CCC2	7.8%	0.7%	-6.3%	4.2%	7.4%	3.9%
CC(C)Oc1ccc(/C=N/NC(=O)c2nnn(-c3nonc3N)c2CN(C)c2ccccc2)cc1	16.7%	-10.0%	-15.6%	-12.7%	-0.4%	2.6%
Cc1ccc(C(=O)NCC2CCCO2)cc1N1CCCC1=O (stereo not drawn)	5.1%	4.2%	26.7µM*	-6.9%	1.2%	6.8%
COc1cc(-c2nnc(COC(=O)c3ccc([N+](=O)[O-])o3)o2)cc(OC)c1OC	.	.	-17.5%	.	5.9%	.
COc1ccc(C(=O)N2CCC3(CC2)CCN(c2ccncc2)CC3)cc1	.	.	.	24.5%	.	-3.6%
Cc1ccc(N2CCN(C(=S)c3ccc(-c4cccc([N+](=O)[O-])c4)o3)CC2)cc1	-6.4%	-4.0%	29.9µM*	14.1µM*	-5.3%	?
Cc1nc(NC(C)c2ccccc2)sc1C(=O)Nc1ccccc1 (stereo not drawn)	15.4%	-1.3%	23.8µM*	12.2%	16.8%	-16.1%
COc1cc(CNC(=O)c2cnc3c(-c4cccc(C)c4)c(C)nn3c2C)cc(OC)c1OC	6.7%[57.1 µM]	-0.7%[57.1 µM]	.	.	-1.2%	-8.1%
